# KKLEB tox = cytotoxicity in KKLEB CF airway cells, primary screen, cytotoxicity control for CF NF-kB inhibitor project, cell-based, uHTS, fluorescence assay plates; 360,000 compounds, 0.36% hits; KKLEB CF airway cells viability, ATPlite luminescence, overnight; hits give low values; cells stimulated with P. aeruginosa culture filtrate; activity change (cytotoxicity), % at 5 µM;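 active = corrected activity change at or below -50% at 5 µM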
# HIF-2a block = HIF-2a reporter inhibitors, primary screen, luminescence, 786-0 RCC cells. 786-0 RCC cells HIF-2a reporter, luciferase luminescence, overnight. inhibition, % at 18.8 µM. 360,000 compounds, 0.72% hits;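 active = inhibition of the luminescence signal of 40% or more relative to plate controls, in a single-dose primary screen at 18.75 µM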
# TRPM1 prom inh = inhibitors of MITF-dependent TRPM1 promoter reporter, primary screen, cell-based, SK-MEL-5, single point, luciferase; SK-MEL-5 TRPM1 promoter luciferase, 24 h; inhibition, % at 12.5 µM; 330,000 compounds, 0.83% hits;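 active = mean inhibition across replicates of 60% or more, whatever share of single replicates reaches that level; inconclusive = some that reach 60%, reason not given; inactive = mean inhibition across replicates below 60%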
# Peg3 prom inh = Peg3 promoter-driven luciferase inhibitors, primary screen, cell-based, HeLa, luciferase luminescence; HeLa PEG-Prom luciferase reporter, overnight; inhibition, % at 20 µM; 360,000 compounds, 1.7% hits; AID 588405, 2011;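 active = inhibition of at least 50% at 20 µM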
# EBV LMP1 NFkB = EBV LMP1-driven NF-kappaB luciferase reporter inhibitors, primary screen, cell-based, luminescence, single point | 350,000 compounds, 0.69% hits | LMP1-induced NF-kappaB luciferase reporter cells | inhibition, % at 12.5 µM; in the data active = inhibition above about 41%; inconclusive = no clear call, values can overlap the other calls;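 also: 0% = neutral control wells and 100% = reference inhibitor control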
# CF NFkB block = inhibitors of PAF-induced NF-kB signaling, primary screen, cell-based, GFP fluorescence, uHTS; KKLEB NF-kB-GFP reporter, GFP fluorescence overnight; inhibition, % at 5 µM; 360,000 compounds, 0.86% hits; AID 588850, 2011;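 active = at least 50% inhibition at 5 µM, scaled per plate between neutral and stimulator controls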;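 also: PAF is a Pseudomonas aeruginosa culture filtrate used as stimulus; plate controls were PAF-stimulated DMSO wells for no effect and unstimulated DMSO wells for full effect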
# * hit, by the source's call; u = inconclusive; x = no result given. The list is not random: actives were taken first. Their share in the collection is about 3%.
SMILES,KKLEB tox,HIF-2a block,TRPM1 prom inh,Peg3 prom inh,EBV LMP1 NFkB,CF NFkB block
CCCCCNC(=O)C1C(=O)Nc2ccccc2C(=O)N1c1ccc(OC)cc1 (stereo not drawn),x,3,x,x,x,x
CCOC(=O)c1ccc(N=c2sc(C(=O)OC)cc(=O)n2CCCN2CCOCC2)cc1,-18,9,-1,3,14,13
CC(C)(C)c1ccc(-n2nc(C(N)=O)c(O)cc2=O)cc1,6,1,11,-5,0,-9
Oc1ccc(C[C@H]2CNCCN2CCCCC2CCCCC2)cc1,-31,-3,3,106*,6,18
O=C(NCc1ccccc1)/C(=C\c1ccc(F)cc1)NC(=O)c1ccco1,-11,8,x,10,4,9
Cc1ccc(/C=C/C(=O)c2ccc(C)cc2)cc1,2,-152,-49,-196,-10,-17
CCCC[C@@H]1Cc2[nH][nH]c(=O)c2[C@H](c2ccc3ccccc3c2)O1,x,8,x,x,x,x
Oc1c(CN2CCCCC2)cc(COCc2ccccc2)c2cccnc12,-6,-10,88*,76*,79*,13
O=C(NCC1CCCO1)C(c1ccncc1)N(Cc1ccc(F)cc1)C(=O)CN1C(=O)c2ccccc2S1(=O)=O (stereo not drawn),1,6,11,2,-4,7
CC(O)(c1cccnc1)c1nc(-c2ccc(F)c(Cl)c2)cs1 (stereo not drawn),0,-13,x,6,x,-27
CC(C)NC(=O)N(C)C[C@H]1Oc2cc(C#Cc3ccc(F)cc3)ccc2S(=O)(=O)N([C@H](C)CO)C[C@H]1C,1,2,x,15,1,-22
COc1ccc(-c2csc(N3CCN(c4cc(C)nc5ccccc45)CC3)n2)cc1OC,-17,5,73*,100*,31,24
CCCCCCC[C@@H](C/C=C/CCC(=O)N(C)C/C(=C/Cl)C/C(=C\C(=O)N1C[C@H](O)CC1=O)OC)OC,-7,-6,11,7,-12,27
COc1ccc(C2=Nn3c(nnc3-c3ccccc3F)SC2)cc1OC1CCCC1,-32,-194,-2,-110,55*,29
CCCCC1(Cc2cccc([N+](=O)[O-])c2)C(=O)N(c2ccccc2)N(c2ccccc2)C1=O,-2,18,7,52*,5,-1
COc1cc(Br)cc(/C=C/c2ccc3cccc(O)c3n2)c1O,9,-91,-4,2,8,-13
COc1cc(CNC(C)C23CC4CC(CC(C4)C2)C3)ccc1OCC(=O)NC(C)(C)C (stereo not drawn),-8,25,7,72*,3,10
CN1CCCC(C)(C(=O)Nc2cccc(Oc3ccccc3)c2)C1 (stereo not drawn),2,2,x,2,x,6
Cc1ccc(C)c(N2CCN(C(=S)Nc3ccc4nc(N5CCN(C)CC5)cc(C)c4c3)CC2)c1,-11,1,85*,31,3,15
O=C(Cc1ccccc1)N/N=C/c1ccc([N+](=O)[O-])s1,7,-105,68*,-55,-3,0
C=CCOc1cccc(/C=C2\C(=O)N(Cc3ccc(C)cc3)C(C)=C2C(=O)OC)c1,3,63*,-13,42,5,-5
COc1ccc2c(c1)CC=C1C2CCC2(C)C(=O)C(=NO)CC12 (stereo not drawn),-24,-80,9,-27,-1,54*
N#Cc1cc(C(=O)c2cc(Br)ccc2O)cn(C2CCCCC2)c1=O,-7,3,2,52*,6,33
CCOC(=O)/C=c1\s/c(=C\c2ccc3cc(OC)ccc3c2)c(=O)n1CC(=O)NCC1CCCO1 (stereo not drawn),-8,9,68*,61*,13,-3
Cc1ccc(C2(c3ccccc3)NC(=O)N(CC(=O)NCc3ccccc3)C2=O)cc1C (stereo not drawn),3,14,12,12,70*,-5
SMILES,KKLEB tox,HIF-2a block,TRPM1 prom inh,Peg3 prom inh,EBV LMP1 NFkB,CF NFkB block
O=C(CCl)NC(=O)NC12CC3CC(CC(C3)C1)C2,-11,20,24,63*,-3,1
CC1(C(=O)NS(=O)(=O)Cc2cccc(Cl)c2)CCN1C(=O)C1CCCCC1 (stereo not drawn),-8,12,x,2,x,17
Cc1nn(CCc2nn[nH]n2)c2nc(-c3ccc(C4CCCCC4)cc3)cc(C(F)(F)F)c12,-57*,12,13,24,-34,76*
COC(=O)c1c(NC(=O)c2ccc(S(=O)(=O)N3CC(C)OC(C)C3)cc2)sc2c1CCN(C)C2 (stereo not drawn),-33,2,x,17,-5,-3
O=C1C=CC(=O)N1Cc1ccccc1,-21,1,17,104*,30,76*
CN(C)CCN1CCN(C2CN(Cc3cn(Cc4ccc(Cl)cc4)nn3)S(=O)(=O)C2)CC1 (stereo not drawn),x,2,x,x,x,x
COC(=O)c1ccc(-c2nc3cc(Cl)c(N)cc3s2)cc1,-53*,-92,16,43,9,-20
Cc1noc(C)c1S(=O)(=O)Nc1ccc2c(c1)CC(=O)N([C@H](C)CO)C[C@H](C)[C@H](CN(C)S(=O)(=O)c1ccc(F)cc1)O2,0,10,-18,-5,-19,-8
S=C(Nc1ccccc1)Nc1ccc2cn[nH]c2c1,-16,-273,-39,-288,-22,35
Cc1cc(NC(=O)C(C)SCC(=O)N(C)Cc2ccccc2F)no1 (stereo not drawn),-3,14,5,71*,5,4
O=C(Nc1ccc([N+](=O)[O-])cc1)Nc1nc(-c2ccc(Cl)s2)cs1,-47,13,72*,69*,55*,48
Cc1csc(NC(=O)CSc2nnc(-c3ccc(Cl)cc3)n2N)n1,10,0,8,2,-3,-3
O=C(N[C@@H]1CC[C@@H](CCNC(=O)C2CCOCC2)O[C@@H]1CO)c1ccncc1,x,11,x,x,x,x
CN(C)CCNc1ncnc2oc(-c3ccccc3)c(-c3ccccc3)c12,-21,4,-12,71*,1,27
CSc1nc(N)nc(SCC(=O)Nc2ccc(Cl)cc2)c1C#N,-17,-145,-14,-96,-5,0
Cc1cc(C)n(-c2nc(Nc3ccccc3)nc(-n3nc(C)cc3C)n2)n1,13,-2,-3,16,1,-9
COCCn1c(SCC(=O)Nc2ccc(F)cc2)nc2c(oc3ccccc32)c1=O,-54*,10,-10,6,2,42
O=C(c1ccco1)N1CCN(c2ncnc3scc(-c4ccccc4)c23)CC1,-7,26,-2,28,8,24
CCOc1ccc(S(=O)(=O)N(C)CC(=O)NCc2ccco2)cc1,17,9,8,10,-6,2

# Compound activity from PubChem BioAssay.
